The source made the active and inactive calls. Rule for the calls: active = hit-call score of the fitted dose curve at least 0.9, where 1 is the maximum; inactive = score below 0.9.
read-out: Glutamate-cysteine ligase catalytic (GCLC), GCLC (gene 2729); assay: LTEA_HepaRG_GCLC: Life Technologies and Expression Analysis (LTEA) Assay for Glutamate-cysteine ligase catalytic (GCLC) using HepaRG (AID 2283498); conditions: mRNA level, 48 h; actives raise or lower the signal
Description: LTEA_HepaRG is a cell based, multiplexed-readout assay that uses HepaRG, a human liver cell line, with measurements taken at 48 hours after chemical dosing on a 96-well plate.LTEA_HepaRG_GCLC is one of 102 assay component(s) measured in the LTEA HepaRG cell culture assay. It is a marker of Oxidative Stress.Data from the assay component LTEA_HepaRG_GCLC was analyzed into 1 endpoint. This assay endpoint, LTEA_HepaRG_GCLC, was analyzed with bidirectional fitting relative to DMSO as the negative control and baseline of activity. Using a type of inducible reporter, measures of mRNA induction for gain or loss-of-signal activity can be used to understand regulation of transcription factor activity. To generalize the intended target to other relatable targets, this assay endpoint is annotated to the ligase intended target family, where the subfamily is C-N ligase.
A total of 1060 chemcials from the ToxCast library were tested in eight-point concentration-response experiments. Cell culture and cytotoxicity assays were conducted at Thermo Fisher Scientific's Custom Services facility (Madison, WI). A single lot of human HepaRG cells (Thermo Fisher Scientific, Frederick, MD) was used for the cell culture experiments. 96-well format collagen type I coated plates of human HepaRG cells were prepared using established methods. Briefly, cryopreserved HepaRG cells were thawed, plated at a density of approximately 100,000 cells/well in HepaRG Thaw, Plate, and General Purpose media (HPRG770, Thermo Fisher Scientific), and incubated for 48 hours. 0.5% DMSO was selected as vehicle control to balance the requisite need of DMSO in HepaRG cultures to maintain differentiation (for example, baseline metabolism, proportions of hepatocytes vs. cholangiocytes), while enabling further hepatic receptor pathway activation (for example, PXR and CAR) in response to chemical exposure. 48 hours after plating, the culture medium was replaced with HepaRG Serum-Free Incudtion Media. Cells were exposed to each test chemical in duplicate and maintained in CO2 incubators for another 48 hours. Chemical plates were thawed to room temperature and 200x concentrations of treatment groups were prepared. 8-point conentration-reponse curves were made with the highest exposure at 100 uM, followed by half-log dilutions, all in 0.5% DMSO. Each test plate contained variouse controls, induction positive controls (1mM phenobarbital), cytotoxicity positive controls ([…] aflatoxin B1), vehicle controls (0.5% DMSO), and total lysis controls (0.5% DMSO). Cell morphology images were taken using an Essen IncuCyte FLR automated microscope, with six 96-well plates imaged in about 24 minutes. Images were captured and exported and JPEG files. Spent culture media was transfered to black-well plates for the LDH assay, and remaining media was sorted at -80 C for later use. Cells were treated with RLT buffer and frozen until shipped for gene expression analysis. Total RNA was isolated from the cell suspension in 75 uL of Buffer RLT (Qiagen, Germantown, MD 20874) by Quintiles/Expression Analysis (Durham, NC) using a custom isolation procedure. Total RNA from each plate well was transferred to a preamplification plate. Fluidigm's 96.96 Dynamic ArrayTM (Fluidigm, Amsterdam, the Netherlands) technology was used for gene expression analyses by quantitative reverse transcription polymerase chain reaction (qRT-PCR, performed by Quintiles/Expression Analysis, Durham, NC)89. Standard TaqManTM Assays (Applied Biosystems/ThermoFisher Scientific, Foster City, CA) were used to assess the expression of 93 genes selected based on their selectivity and sensitivity to important hepatic receptors known to be modulated by environmental chemicals; importance in human hepatocyte functionality; and hepatotoxicity. […]

SMILES	outcome	AC50
Nc1c(Cl)c(Cl)nc(C(=O)O)c1Cl	inactive	
CCOc1cc(C(C)(C)C)ccc1C1COC(c2c(F)cccc2F)=N1 (stereo not given)	inactive	
CC(C)=CC1C(C(=O)OCc2coc(Cc3ccccc3)c2)C1(C)C (stereo not given)	inactive	
Cc1nc(N(C)C)nc(OC(=O)N(C)C)c1C	inactive	
COC(=O)N(C(=O)N1CO[C@@]2(C(=O)OC)Cc3cc(Cl)ccc3C2=N1)c1ccc(OC(F)(F)F)cc1	inactive	
CC(C)N1C(=O)N(c2ccccc2)CSC1=NC(C)(C)C		81.8 µM (active)
COc1ccc(-c2ccccc2)cc1NNC(=O)OC(C)C	inactive	
CCOc1nc(F)cc2nc(S(=O)(=O)Nc3c(Cl)cccc3Cl)nn12	inactive	
Cc1c(COC(=O)[C@@H]2[C@H](/C=C(\Cl)C(F)(F)F)C2(C)C)cccc1-c1ccccc1	inactive	
Cn1c(-c2ccccc2)cc(-c2ccccc2)[n+]1C		82.3 µM (active)
CS(=O)(=O)c1cc(C(F)(F)F)ccc1C(=O)c1cnoc1C1CC1	inactive	
CCCN(CC)CC1COC2(CCC(C(C)(C)C)CC2)O1 (stereo not given)	inactive	
O=C(Nc1ccccc1-c1ccc(Cl)cc1)c1cccnc1Cl	inactive	
O=P(O)(O)CCCl	inactive	
CSC(=O)c1c(C(F)F)nc(C(F)(F)F)c(C(=O)SC)c1CC(C)C	inactive	
CNC(=O)N(C)c1nnc(C(C)(C)C)s1	inactive	
COc1cc(OC)nc(NC(=O)NS(=O)(=O)c2ncccc2OCC(F)(F)F)n1	inactive	
COC(=O)NS(=O)(=O)c1ccc(N)cc1	inactive	
COCC(C)N(C(=O)CCl)c1c(C)csc1C (stereo not given)		50 µM (active)
CS(=O)(=O)c1ccc(C(=O)C2C(=O)CCCC2=O)c([N+](=O)[O-])c1	inactive	

SMILES	outcome	AC50
C=CCOC(=O)C(C)(C)OC(=O)c1cc(-n2c(=O)cc(C(F)(F)F)n(C)c2=O)ccc1Cl	inactive	
CNC(=O)Oc1cccc2ccccc12	inactive	
COC(=O)NC(=S)Nc1ccccc1NC(=S)NC(=O)OC	inactive	
Cc1cnc(C2=NC(C)(C(C)C)C(=O)N2)c(C(=O)O)c1 (stereo not given)	inactive	
CO/N=C(/C1=NOCCO1)c1ccccc1Oc1ncnc(Oc2ccccc2Cl)c1F	inactive	
OC(c1ccc(Cl)cc1)(c1ccc(Cl)cc1)C(Cl)(Cl)Cl	inactive	
COc1cc(Cl)c(OC)cc1Cl	inactive	
CCNP(=S)(OC)O/C(C)=C/C(=O)OC(C)C (stereo not given)	inactive	
CC1(C)C(C=C(Cl)Cl)C1C(=O)OC(C#N)c1cccc(Oc2ccccc2)c1 (stereo not given)	inactive	
Nc1cnn(-c2ccccc2)c(=O)c1Cl	inactive	
Cc1cc(C)nc(Nc2ccccc2)n1	inactive	
CCNC(=O)NC(=O)C(C#N)=NOC		9.92 µM (active)
CC(C)N1C(=O)c2ccccc2NS1(=O)=O	inactive	
Clc1nc(Cl)nc(Nc2ccccc2Cl)n1	inactive	
CCOc1nc(C(Cl)(Cl)Cl)ns1		0.939 µM (active)
COP(=S)(OC)Oc1ccc([N+](=O)[O-])c(C)c1	inactive	
N#CN=C1SCCN1Cc1ccc(Cl)nc1	inactive	
CC1(C)C(C(=O)OC(C#N)c2cccc(Oc3ccccc3)c2)C1(C)C (stereo not given)	inactive	
CC(C)(C)C(=O)C(Oc1ccc(Cl)cc1)n1cncn1 (stereo not given)	inactive	
CCCCOCN(C(=O)CCl)c1c(CC)cccc1CC	inactive	
